FLuc inh = blocks purified firefly luciferase enzyme activity; 2.5% of 76,000 active; Potency, µM (highest dose often 115 µM), hits mostly inhibitors; P08659; purified P. pyralis luciferase, luminescence, biochemical; also: nearly all actives have a fitted effect of over 65% in size
Target sequence (P08659 whole entry, looked up): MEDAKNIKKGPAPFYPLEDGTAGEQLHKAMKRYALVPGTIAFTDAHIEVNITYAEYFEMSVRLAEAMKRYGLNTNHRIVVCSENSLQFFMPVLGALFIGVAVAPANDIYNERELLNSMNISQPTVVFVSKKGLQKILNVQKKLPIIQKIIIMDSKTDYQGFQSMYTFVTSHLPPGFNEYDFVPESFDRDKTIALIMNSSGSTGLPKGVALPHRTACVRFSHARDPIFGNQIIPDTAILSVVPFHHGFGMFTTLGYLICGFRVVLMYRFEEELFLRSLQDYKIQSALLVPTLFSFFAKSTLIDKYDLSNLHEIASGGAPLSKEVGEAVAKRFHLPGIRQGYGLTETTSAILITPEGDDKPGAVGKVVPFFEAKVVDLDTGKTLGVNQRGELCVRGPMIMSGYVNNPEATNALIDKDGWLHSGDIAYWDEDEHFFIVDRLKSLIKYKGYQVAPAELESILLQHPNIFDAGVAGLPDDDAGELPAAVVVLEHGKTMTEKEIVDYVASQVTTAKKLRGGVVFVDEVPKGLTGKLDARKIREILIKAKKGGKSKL
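FLuc 10nM, D-luciferin 10uM, ATP 10uM, Mg acetate 10mM, Tris acetate pH 7.5, Tween/BSA; cpd qHTS; enzyme added last; CCD luminescence.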
NIH3T3 tox = cytotoxic compounds in NIH 3T3 cells | NIH 3T3 viability, CellTiter-Glo ATP luminescence, 48-72 h | Potency, µM (doses to about 96.7 µM), without a hit: top-dose activity change, negative = cytotoxicity, actives largely listed as inhibitors | 4.3% of 94,000 active | AID 1345082; also: nearly all actives have a fitted effect of over 55% in size
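Cells were seeded at 400 per well, treated with pin-transferred compound, and kept 48 or 72 hr at 37 °C before CellTiter-Glo addition and luminescence imaging of cellular ATP.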
HEK cytotox = cytotoxic compounds in HEK 293 cells | HEK 293 viability, ATP luminescence (CellTiter-Glo), 48-72 h | Potency, µM (doses to about 115 µM), for inactives: at the highest dose activity change, negative = cytotoxicity, usual class: inhibitors | 6.6% of 94,000 active; also: nearly all actives have a fitted effect of over 60% in size
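Pintool-delivered compounds were incubated with HEK 293 cells (250 cells/well) at 37 degree Celsius for 48 or 72 hr. ATP-dependent luminescence (CellTiter-Glo) then reported remaining viable cells.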
hNpr1 antagonist = antagonists of human natriuretic peptide receptor Npr1; AID 1347048; P16066; HEK293 hNpr1 GloSensor cGMP, ANP-stimulated luminescence; Potency, µM (doses to about 46.3 µM), without a hit: at the highest dose activity change, negative = inhibition, usual class: inhibitors; 1.6% of 76,000 active; calls by dose curve; also: nearly all actives have a fitted effect of over 60% in size
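Compound pre-incubated 30 min at room temperature on GloSensor-loaded HEK293 cells stably carrying hNpr1 and the pGS-40F cGMP biosensor. Stimulation uses hNppA at 0.1 nM final; luminescence is taken at baseline and 20 min post-agonist.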
GPT2 inhibitor = blocks human glutamate pyruvate transaminase 2; Recombinant GPT2, coupled pyruvate oxidase/HRP Amplex Red fluorescence; Potency, µM (highest dose often 57.7 µM), inactives show at the highest dose activity change, negative = inhibition, actives largely listed as inhibitors; 0.25% of 100,000 active; AID 1671188; also: nearly all actives have a fitted effect of over 60% in size
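Fluorescence of coupled pyruvate oxidase/HRP/Amplex Red system (50uM Amplex, 30 min, dark) reports pyruvate formed by GPT2. Enzyme reaction: 10ng/uL GPT2, 2mM L-alanine, 250uM a-KG, 30 min room temperature, pH 7.5; 50uM AOA control.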
* = called active by the depositor; i = inactive; ? = inconclusive; / = not tested or not shown; [ ] = another dose, or the depositor's remark. Sampled rows, rich in hits. Any-hit rate of the full collection: about 10%. Unless noted, calls follow the shape of the dose curve; as a rule, active = well fitted curve in the direction sought with a large enough effect; inconclusive = small, poorly fitted or top-dose-only effect, or another doubt; inactive = no such curve, though single readings can be large; an effect the other way counts as inactive or inconclusive. % is scaled to controls: 0 for no effect and ±100 for the full control effect; potency is read from the fitted curve at half-maximal effect.

SMILES	FLuc inh	NIH3T3 tox	HEK cytotox	hNpr1 antagonist	GPT2 inhibitor
Cc1nc(C2CC(O)C2)cc(N2CCN(c3ccc(F)c(Cl)c3)CC2)n1 (configuration not stated)	i	?	18µM*	?	4%
O=C1NCCCCCN(Cc2cccnc2)[C@@H]2CN(C(=O)NC3CCCCC3)CC[C@@H]12	i	-2%	-8%	-2%	-2%
CCNC(=O)N1CC(Oc2ccc(-c3nc(C)no3)cc2)C1	i	-25%	?	-18%	i
COCc1cc(=O)n(CC(=O)Nc2cc(OC)c(OC)c(OC)c2)c(N2CCOCC2)n1	i	-23%	-24%	0%	-15%
COc1ccccc1C(=O)NCCNC(=O)c1cccc(-c2cc(F)ccc2OC)c1	/	?	?	/	-1%
O=C(CC1CCCCC1)N1CCC2(CC1)CC(N(Cc1ccc(F)cc1)C1CC1)CCO2 (configuration not stated)	i	?	50µM*	3%	i
CN(CCc1noc(C2CN(S(=O)(=O)c3cccnc3)C2)n1)C(=O)c1ccncc1	/	0%	4%	/	i
Cc1ccc(CNC(=O)c2cc3c(N(C)Cc4ccccc4)nc(C)cn3n2)cc1	i	?	?	7%	i
Cc1nn2c(c1-c1ccccc1OCc1ccccc1)N(C(=O)c1cccnc1)CCC2	i	?	-7%[172 µM]	3%[70.6 µM]	i
CCCn1ncc(CN(C)CC2CCN(CCc3ccc(Cl)cc3)CC2)c1C	i	35µM*	22µM*	-2%	i
CN(C)c1cccc(-c2cnc(Nc3cccnc3)c3c2CCO3)c1	40µM*	50µM*	63µM*	?	2%[88.5 µM]
CCn1ncc(N2CCC(NC(=O)c3ccc(OC)cc3C)CC2)cc1=O	i	-8%	1%	-10%	4%
Cc1noc(C)c1CC(=O)N1CC[C@@H](NC(=O)c2cnccn2)[C@H](O)C1	i	2%	-3%	1%	i
O=C(Nc1nccs1)[C@@H]1C[C@@H](c2cccc(C(F)(F)F)c2)N(CC2CCOCC2)C1	i	79µM*	?	-20%[70.6 µM]	-5%[88.5 µM]
CCOc1cccc(CN2CCCC(COc3ccccc3C(=O)N3CCCCC3)C2)c1 (configuration not stated)	i	?	?	-13%	-13%
COCCOCC(=O)N1CCOc2ccc(CN3CCc4ccccc4C3)cc2C1	i	-19%	4%	3%	i
Cc1cccc(C(=O)NC2CCN(c3cc(-c4ccc(Cl)cc4)[nH]n3)CC2)c1	i	?	?	-2%	-8%
CCCNC(=O)Cc1ccc(N(Cc2cccc(F)c2)C(=O)c2ccco2)cc1	i	-27%	-22%	-2%	i
Cn1nc(CN2CCOCC2)c2c1CCN(S(=O)(=O)c1cccs1)C2	/	-29%	-12%	/	i
COc1ccc(Nc2ccc3ncn(-c4ccccc4)c(=O)c3n2)cn1	i	100µM*	100µM*	5%[70.6 µM]	-3%[88.5 µM]
CC1=C[C@@H](CNC(C)C)[C@H](C(C)C)C[C@H]1Cc1nnc(-c2ccc([N+](=O)[O-])cc2)o1	i	89µM*	79µM*	-13%[70.6 µM]	i
CN(Cc1cccc(C(F)(F)F)c1)C(=O)Nc1ccc(Cl)cc1	i	20µM*	40µM*	-7%	1%
O=C(Nc1ccc([C@@H](O)[C@H]2COCC(=O)N2Cc2ccccc2F)cc1)c1ccc2c(c1)OCO2	?	?	?	1%	0%
c1ccc(CN2CCC(Cc3ccc(CN4CCCC4)cc3)CC2)nc1	/	?	?	/	-14%
O=C(NCCc1ccccc1)C1CCCCN1Cc1ccc(-c2cccs2)cc1 (configuration not stated)	/	45µM*	?	/	-10%
SMILES	FLuc inh	NIH3T3 tox	HEK cytotox	hNpr1 antagonist	GPT2 inhibitor
Fc1ccccc1CN1CCNc2cnc(Oc3ccccc3)cc2C1	i	?	79µM*	-4%[70.6 µM]	-15%[88.5 µM]
CC(=O)Nc1cccc(C(=O)N2CCCN(c3cc(-c4ccc(C)c(C)c4)[nH]n3)CC2)c1	?	-5%	-5%	6%	-10%
Cc1cc(-c2cnc3n[nH]c(-c4ccc5c(c4)OCO5)c3n2)ccn1	i	?	-17%[172 µM]	-19%[70.6 µM]	-1%[88.5 µM]
Cc1nnc(-c2cc(-c3ccc(N4CCOCC4)cc3)ccn2)n1C1CCCCC1	?	?	79µM*	2%[70.6 µM]	-25%[88.5 µM]
c1ccc(CN2CCC[C@H]2c2nc(-c3ccc(N4CCOCC4)nc3)no2)cc1	i	-4%[174 µM]	89µM*	3%[70.6 µM]	-2%[88.5 µM]
Cc1ccc2nc(NC(=O)C3CC(=O)N(c4n[nH]c5cccc(F)c45)C3)sc2c1 (configuration not stated)	i	32µM*	25µM*	-11%	4%
O=C(NCC1CCCCCC1)[C@@H]1CCCN1c1nccc(Nc2ccccc2Cl)n1	/	32µM*	25µM*	/	i
CC1(CNc2ccccc2)COc2ccc(C(=O)NCCc3ccccc3)cc2N1 (configuration not stated)	?	28µM*	?	0%[70.6 µM]	5%[88.5 µM]
O=c1cc2c(nn1Cc1ccc(OC(F)(F)F)cc1)CCCCC2	i	?	45µM*	-21%	-6%
COCCCNC(=O)c1cc(C2CC2)nc2c1c(C1CCCN1)nn2-c1ccccc1 (configuration not stated)	/	?	?	/	i
CSc1ccc(NC(=O)c2cc3c(N4CCSCC4)nc(C)cn3n2)cc1	i	?	?	-17%	i
CCn1c2c(c(=O)n1Cc1ccccc1)CCN(C(=O)c1cccnc1)C2	i	50µM*	i	5%[70.6 µM]	i
CCOc1cc(-c2noc(-c3ncn4c3COC(c3ccc(F)cc3)C4)n2)ccc1OC (configuration not stated)	i	25µM*	22µM*	-2%	3%
CN(C(=O)c1cccc(Cl)c1)C1CCCc2ccccc21 (configuration not stated)	i	?	71µM*	-14%[70.6 µM]	-26%[88.5 µM]
COc1cccc(-c2cc(C(=O)N3CCC(Cn4cccn4)CC3)[nH]n2)c1	32µM*	?	-1%	1%	2%
COc1ccc(CN2Cc3[nH]cnc3C[C@H]2c2nc(-c3ccccn3)no2)cc1	35µM*	?	?	-18%[70.6 µM]	i
c1cc(-c2cc(-c3ccc4cn[nH]c4c3)cn3cncc23)ccn1	i	18µM*	63µM*	-2%[70.6 µM]	-7%[88.5 µM]

Source: PubChem BioAssay (National Center for Advancing Translational Sciences (NCATS))
